This passage reports Potency results from PubChem BioAssay (NCATS).

Test [1] in a line: P-glycoprotein substrates identified in KB-8-5-11 adenocarcinoma cell line, qHTS therapeutic library screen (AID 1346987). Note: nearly all actives have a fitted effect of over 65% in size. The procedure, abridged:
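Luminescence from CellTiter-Glo, read 5 min after addition, quantified survival of KB-8-5-11 (P-gp-overexpressing) cells exposed to compounds for 72 h. AC50 was derived from concentration-response curves.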

A short description of test [2]: P-glycoprotein substrates identified in KB-3-1 adenocarcinoma cell line, qHTS therapeutic library screen (AID 1346986). Note: nearly all actives have a fitted effect of over 60% in size.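 Note: potency is for cytotoxicity meaning loss of cell viability.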 The procedure, abridged:
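Viability read by CellTiter-Glo after 72 h compound exposure in dose-response of KB-3-1 and KB-8-5-11 (P-gp-high) cells. Hits needed AC50 < 10 uM, >50% maximum response and curve class -1.1 to -2.4. Cherry-picks retested ± tariquidar, including pcDNA/MDR-19 HEK-293 pair.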

Test [3] can be described thus: NS1 protein of Zika virus - qHTS assay to identify small molecule inhibitors in human HEK 293 cells (AID 1347053). Note: nearly all actives have a fitted effect of over 55% in size. The method, boiled down:
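TR-FRET signal from two anti-ZIKV NS1 antibodies quantified NS1 in HEK 293 cells 24 h after MR766 infection at MOI = 0.5; compounds were added 1 h before virus. Uninfected cells and infected cells defined the NS1 normalization range.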

Test [4] in a line: qHTS of pediatric cancer cell lines to identify multiple opportunities for drug repurposing: Primary screen for TC32 cells (AID 1347089). Note: nearly all actives have a fitted effect of over 60% in size. The procedure, abridged:
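Luminescent CellTiter-Glo read-out of metabolically active TC32 cells after 48 h compound exposure. Primary: MIPE 11-point, 0.78 nM–46 µM; NPC 8-point, 0.59 nM–46 µM. Confirmatory: 11-point dilutions.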

A short description of test [5]: qHTS of pediatric cancer cell lines to identify multiple opportunities for drug repurposing: Primary screen for DAOY cells (AID 1347090). Note: nearly all actives have a fitted effect of over 55% in size. The procedure, abridged:
(§1)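 Cell viability, CellTiter-Glo luminescence; 500-1,000 cells/well, 8- or 11-point titration, 48 h compound exposure at 37 degrees C, 5% CO2. Controls: DMSO neutral, bortezomib 2.3 µM final as positive.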

Test [6] in a line: qHTS of pediatric cancer cell lines to identify multiple opportunities for drug repurposing: Primary screen for SJ-GBM2 cells (AID 1347091). The procedure, abridged: as §1

Values joined by “and” are separate entries in the source; they are usually repeats but may differ in a detail not shown here. Identical values can stand only once. Results filed as inconclusive are left out. Where a structure was tested more than once in an assay, its records may differ in their call. Active and inactive are the calls of the source. Calls come from the whole dose curve; as a rule, active = well fitted curve in the direction sought with a large enough effect; inconclusive = small, poorly fitted or top-dose-only effect, or another doubt; inactive = no such curve, though single readings can be large; an effect the other way counts as inactive or inconclusive. Starred links: 1 amine or outer side, 2 acyl side, 3 side chain; linkers in the order of their positions; H or OH if unused. Positions of bridges follow the written chain, without caps; N, C: chain ends. Non-standard residues stand in square brackets, D forms with d. Residues, ends and D or L forms follow the SMILES beside them. Chains are numbered I, II in the order given. Actinocin(9to1) = Cc1c2oc3c(C)ccc(C(=O)[*:1])c3nc-2c(C(=O)[*:2])c(N)c1=O; NMeV = CN[CH](C(=O)O)C(C)C; Sar = CNCC(=O)O
Potency is the fitted concentration of half-maximal effect.

For the compound `c1ccc(CNc2nc(NCc3ccccc3)c3ccccc3n2)cc1`, the Potency in test [1] was 20.9 µM (active).
On to `C=CC(=O)N1CCc2ccc(-n3c(=O)ccc4cnc5ccc(-c6cnn(C)c6)cc5c43)cc21`, for which the Potency in test [2] is 3.99 µM (active); in test [3], 2.96 µM (active); in test [4], 9.3 µM (active); in test [5] it was 5.9 µM (active); in test [6], 5.9 µM (active).
As to `CC(=O)N[C@@H]1[C@H](O[C@@H]2c3ccc(c(Cl)c3)Oc3cc4cc(c3O[C@H]3O[C@H](CO)[C@@H](O)[C@H](O)[C@H]3NC(=O)CCCCCCCC(C)C)Oc3ccc(cc3Cl)C[C@H]3NC(=O)[C@H](N)c5ccc(O)c(c5)Oc5cc(O)cc(c5)[C@H](NC3=O)C(=O)N[C@H]4C(=O)N[C@H]3C(=O)N[C@@H]2C(=O)N[C@@H](C(=O)O)c2cc(O)cc(O[C@H]4O[C@H](CO)[C@@H](O)[C@H](O)[C@H]4O)c2-c2cc3ccc2O)O[C@H](CO)[C@@H](O)[C@@H]1O`, the Potency result in test [2], in test [1], in test [4], in test [5] and in test [6] was “inactive” each time.
`N#Cc1c(NC(=O)c2cccc3ccccc23)sc2c1CCCC2`: the Potency in test [2] was 0.366 µM (active); in test [1] it was 418 nM (active) and 291 nM (active); in test [3], 10.5 µM (active); in test [5] it was 0.296 µM (active); in test [6], 0.332 µM (active).
With `O=C(O)c1ccc(Nc2ncc3c(n2)-c2ccc(Cl)cc2C(c2c(F)cccc2F)=NC3)cc1`, the Potency in test [2] was 0.82 µM (active). For the same compound, the Potency result in test [3] is “inactive”.
Take `Cc1ccc(O)c(C(CCN(C(C)C)C(C)C)c2ccccc2)c1` (stereo unspecified): the Potency entry in test [2], in test [1], in test [3], in test [5] and in test [6] was “inactive” in each case.
Turning to `NC[C@H]1O[C@H](O[C@H]2[C@@H](O)[C@@H](O[C@H]3O[C@H](CO)[C@@H](O)[C@H](N)[C@@H]3O)[C@H](N)C[C@@H]2N)[C@H](N)C[C@H]1O`, the Potency entry in test [1], in test [3], in test [4] and in test [5] was “inactive” each time.
In the case of `CC(C=CC(=O)NO)=C[C@@H](C)C(=O)c1ccc(N(C)C)cc1`, the values for the Potency in test [1], in test [4] and in test [5] were 1.05 µM (active), 2.34 µM (active) and 1.48 µM (active), respectively. The Potency result in test [3] is “inactive”.
On to `O=C1c2c(O)cccc2[C@@H]([C@@H]2O[C@H](CO)[C@@H](O)[C@H](O)[C@H]2O)c2cc(CO)cc(O)c21`, for which the Potency result in test [2], in test [1], in test [3], in test [5] and in test [6] was “inactive” in each case.
As for `O=C(O)C=Cc1ccc(Cn2ccnc2)cc1`, the Potency result in test [2], in test [1], in test [4] and in test [6] was “inactive” each time.
On to `CCCCCCCCCCCCCCCC(=O)OC[C@@H](NC(=O)C(Cl)Cl)[C@H](O)c1ccc([N+](=O)[O-])cc1`, for which the Potency result in test [2], in test [1], in test [3], in test [5] and in test [6] was “inactive” throughout.
Regarding `O=c1ccn([C@@H]2O[C@H](CO)[C@H](O)[C@@H]2F)c(=O)[nH]1`, the Potency entry in test [1], in test [3], in test [4] and in test [5] was “inactive” each time.
For the compound `Cn1cc(C=CC(=O)c2cccc(F)c2)cc1C=CC(=O)NO`, the Potency entry in test [2], in test [1], in test [3] and in test [6] was “inactive” throughout.
With `CCNC(=O)Nc1ccc(-c2nc3c(c(N4CCOC[C@H]4C)n2)CCN(C2COC2)C3)cc1`, the Potency was 0.58 µM (active) in test [2], 1.84 µM (active) in test [1] and 0.743 µM (active) in test [6]. Also, in test [3], the Potency entry is “inactive”.
As to `N#Cc1ccc(COC[C@H]2O[C@@H](n3c(NCc4ccc(Cl)c(Cl)c4)nc4c(N)ncnc43)[C@@H](O)[C@@H]2O)cc1`, the Potency entry in test [1] is “inactive”.
As to `CC(=O)O[C@]1(C(C)=O)CC[C@H]2[C@@H]3C=C(C)C4=CC(=O)CC[C@]4(C)[C@@H]3CC[C@@]21C`, the Potency result in test [2], in test [1] and in test [3] was “inactive” each time. For the same compound, the Potency in test [5] is 7.43 µM (active).
`CCNC(=O)c1cc2c(-c3cc(OCCN4CCCC4)c(Cl)cc3Cl)nc(N)nc2s1`: the Potency in test [1] was 5.26 µM (active); in test [4] it was 3.7 µM (active). In test [3], the Potency result was “inactive”.
With `COc1cc(C)c(Sc2cnc(NC(=O)c3ccc(CNC(C)C(C)(C)C)cc3)s2)cc1C(=O)N1CCN(C(C)=O)CC1` (stereo unspecified), the Potency entry in test [2] and in test [1] was “inactive” each time. In addition, the Potency in test [5] is 18.7 µM (active); in test [6], 4.69 µM (active).
As to `Cc1c2oc3c(C)ccc(C(=O)NC4C(=O)NC(C(C)C)C(=O)N5CCCC5C(=O)N(C)CC(=O)N(C)C(C(C)C)C(=O)OC4C)c3nc-2c(C(=O)NC2C(=O)NC(C(C)C)C(=O)N3CCCC3C(=O)N(C)CC(=O)N(C)C(C(C)C)C(=O)OC2C)c(N)c1=O` (stereo unspecified) (I: TVP[Sar][NMeV] / II: TVP[Sar][NMeV]; ester I:1-I:C, II:1-II:C; linker I:N-II:N via Actinocin(9to1); configuration not given here), the Potency in test [1] was 0.187 µM (active); in test [3] it was 7.43 µM (active); in test [4] it was 0.523 µM (active).
Regarding `C=CC(=O)Nc1cc(NC(=O)c2ccc(C)c(NC(=O)c3ccno3)c2)cc(C(F)(F)F)c1`, the Potency entry in test [1] was “inactive”.
With `COc1cc2ncnc(Nc3cccc(Br)c3)c2cc1OC`, the Potency result was “inactive and 18.4 µM (active)” in test [2]; 20.9 µM (active) in test [6]. In addition, the Potency entry in test [1], in test [3] and in test [4] was “inactive” each time.
On to `CCOC(=O)N1CCN([N+]([O-])=NOc2ccc([N+](=O)[O-])cc2[N+](=O)[O-])CC1`, for which the Potency result in test [2], in test [1] and in test [3] was “inactive” each time. Besides, the Potency in test [5] is 18.7 µM (active); in test [6] it was 8.33 µM (active).
For the compound `C=CC[C@@H]1C=C(C)C[C@H](C)C[C@H](OC)[C@H]2O[C@@](O)(C(=O)C(=O)N3CCCC[C@H]3C(=O)O[C@H](C(C)=C[C@@H]3CC[C@H](O)[C@H](OC)C3)[C@@H](C)[C@@H](O)CC1=O)[C@@H](C)C[C@@H]2OC`, the Potency result in test [2], in test [4] and in test [5] was “inactive” throughout.
On to `O=c1[nH]c(=O)n([C@H]2C[C@@H](O)[C@@H](CO)O2)cc1F`, for which the Potency in test [1] was 1.66 µM (active); in test [3] it was 0.833 µM (active); in test [4] it was 0.93 µM (active).
`Cc1cnn(C)c1C(=O)Nc1cc(Nc2ccc3c(C=Cc4ccccn4)n[nH]c3c2)ccc1F`: in test [1], the Potency is 5.26 µM (active).
Regarding `O=C1c2cccc(O)c2C(=O)c2c(O)cc(CO)cc21`, the Potency result in test [1], in test [3] and in test [4] was “inactive” in each case.
`O=C(NCc1ccccc1)[C@H](Cc1ccccc1)NC(=O)[C@@H]1O[C@@H]1C(=O)NCCc1ccc(O)cc1`: the Potency entry in test [1], in test [3] and in test [4] was “inactive” each time.
